Gli-Sufu antag – Gli-Sufu pathway antagonists, primary screen, luciferase luminescence, Sufu-KO-LIGHT cells, uHTS; inhibition, % at 5 µM; Sufu-KO-LIGHT fibroblasts, Gli luciferase reporter luminescence; AID 588413, 2011; 340,000 compounds, 0.74% hits;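 active = inhibition above about 55%, limit read from the data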;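 note: 0% = DMSO-treated cells and 100% = wells with medium but no cells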
Jurkat NFkB inh – inhibitors of induced NF-kB luciferase reporter, primary screen, TCR NF-kB activation inhibitor project, cell-based, luminescence, uHTS | Jurkat, PMA/ionomycin-induced NF-kB luciferase reporter | inhibition, % at 4 µM | 330,000 compounds, 0.53% hits | AID 435003, 2010; in the data active = inhibition above about 50%
Beta cell apopt – inhibitors of cytokine-induced beta cell apoptosis, primary screen, luminescence; INS-1E cytokine-induced death, ATP luminescence, 48 h; percent of positive-control rescue, neutral wells zero; 300,000 compounds, 0.8% hits; protection from apoptosis, % (no concentration beside the values);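 active = Every replicate reaches about 75%, or at least half do and their mean reaches it too, limit read from the data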;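 note: 0% = cytokine-treated negative control wells and 100% = positive control rescue; higher means more ATP so stronger rescue from cytokine killing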
Mdm2 MdmX PPI – inhibitors of human Mdm2-MdmX association, primary screen, cell-based, luminescence, split luciferase, SaOS-2, uHTS; Protein Mdm4 (Homo sapiens) + E3 ubiquitin-protein ligase Mdm2 (Homo sapiens), …; SaOS-2 split-luciferase Mdm2/MdmX complementation; inhibition, % at 8 µM; 330,000 compounds, 3% hits; AID 485346, 2010;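 active = inhibition of at least 50% at 8 µM in the primary screen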
Target sequence (O15151 whole entry, looked up): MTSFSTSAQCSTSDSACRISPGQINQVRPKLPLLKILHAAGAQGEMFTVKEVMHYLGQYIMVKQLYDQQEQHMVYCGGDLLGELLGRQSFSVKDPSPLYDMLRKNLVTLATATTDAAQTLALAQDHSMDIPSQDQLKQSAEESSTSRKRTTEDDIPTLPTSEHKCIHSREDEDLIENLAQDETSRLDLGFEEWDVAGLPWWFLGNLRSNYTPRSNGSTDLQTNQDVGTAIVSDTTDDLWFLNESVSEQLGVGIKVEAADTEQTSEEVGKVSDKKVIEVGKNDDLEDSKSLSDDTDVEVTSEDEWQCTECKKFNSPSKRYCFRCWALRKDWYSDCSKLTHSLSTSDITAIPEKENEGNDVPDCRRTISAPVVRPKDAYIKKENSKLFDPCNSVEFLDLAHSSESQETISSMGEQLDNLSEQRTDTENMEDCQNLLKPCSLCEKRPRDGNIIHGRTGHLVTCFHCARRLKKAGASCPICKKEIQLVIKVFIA
Target sequence (Q00987 whole entry, looked up): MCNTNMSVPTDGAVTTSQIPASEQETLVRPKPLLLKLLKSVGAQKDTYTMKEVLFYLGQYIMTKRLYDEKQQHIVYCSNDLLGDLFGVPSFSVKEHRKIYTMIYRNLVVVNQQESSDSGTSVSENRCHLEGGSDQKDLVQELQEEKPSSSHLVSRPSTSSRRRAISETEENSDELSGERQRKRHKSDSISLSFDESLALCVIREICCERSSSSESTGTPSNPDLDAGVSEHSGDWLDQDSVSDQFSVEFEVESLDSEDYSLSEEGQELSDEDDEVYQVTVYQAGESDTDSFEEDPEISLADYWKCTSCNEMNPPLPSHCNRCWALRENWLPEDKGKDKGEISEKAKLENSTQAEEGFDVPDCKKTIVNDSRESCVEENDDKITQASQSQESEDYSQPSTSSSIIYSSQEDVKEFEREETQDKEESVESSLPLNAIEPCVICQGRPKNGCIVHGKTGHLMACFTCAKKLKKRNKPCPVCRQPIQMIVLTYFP
697 NFkB inh – inhibitors of PMA/ionomycin-induced NF-kB reporter, 697 cells, primary screen, B-cell NF-kB inhibitor project, cell-based, luminescence, uHTS. 697 B-cell NF-kB luciferase reporter, 16 h. inhibition, % at 4 µM. 330,000 compounds, 0.33% hits. AID 435022, 2010; in the data active = inhibition above about 35%
Jurkat NFkB conf – PMA/ionomycin-induced NF-kB reporter inhibitors, Jurkat retest, confirmation, T-cell NF-kB inhibitor project, cell-based, luminescence, single concentration; shares compounds with Jurkat NFkB inh; Jurkat NF-kB luciferase, 16 h; inhibition, % at 4 µM; 2,700 compounds, 27% hits; AID 435020, 2010;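 active = inhibition reaching about 45% at 4 µM in either replicate, limit read from the data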;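 note: plate controls were PMA/ionomycin stimulated DMSO wells for no effect and unstimulated DMSO wells for full effect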
697 NFkB conf – PMA/ionomycin-induced NF-kB reporter inhibitors, 697 retest, confirmation, B-cell NF-kB inhibitor project, cell-based, luminescence, single concentration; 2,000 compounds, 35% hits; inhibition, % at 4 µM; shares compounds with 697 NFkB inh; 697 B-cell NF-kB luciferase, 16 h; in the data active = inhibition mostly above about 28%, no sharp cut-off; inactive = mostly below about 22%
Mdm2 MdmX conf – Mdm2-MdmX complex disruptors, retested hits, confirmation, luminescence, single concentration. Mdm2-MdmX binding, luminescent assay. 10,000 compounds, 55% hits. shares compounds with Mdm2 MdmX PPI. inhibition, % at 8 µM; in the data active = inhibition above about 40%
Full FLuc ctr – full-length luciferase signal inhibition, confirmation, counter-screen for Mdm2/MdmX interaction inhibitor project, cell-based, single concentration, SaOS-2. shares compounds with Mdm2 MdmX PPI. AID 504607, 2011. SaOS-2 full-length luciferase counterscreen, luminescence. inhibition, % at 8 µM. 6,200 compounds, 77% hits;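 active = mean inhibition at 8 µM reaching about 37%, which flags the compound as non-specific, limit read from the data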;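 note: p53-null SaOS-2 cells with luciferase driven by a doxycycline-inducible promoter; compound on cells about two nights before reading with doxycycline added after day one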
* hit, by the source's call; i = inactive; . = no result shown. The list is not random: actives were taken first. Their share in the collection is about 4%.

SMILES | Gli-Sufu antag | Jurkat NFkB inh | Beta cell apopt | Mdm2 MdmX PPI | 697 NFkB inh | Jurkat NFkB conf | Mdm2 MdmX conf | Full FLuc ctr | others
C=CCn1c(C)cc(C(=O)CSc2nc3ccccc3[nH]2)c1C | -13 | -108 | 30 | -12 | -275 | . | . | . | 697 NFkB conf=-81
COc1ccc(COc2cc(-c3cccc(OC)c3)nc3ccc(N)cc23)cc1 | 33 | 52* | 36 | 60* | -119 | -2 | 51* | 120*
COc1ccc(S(=O)(=O)N/N=C(/C)c2ccncc2)cc1OC | 3 | 5 | 3 | -2 | -21 | . | . | .
O=C(Nc1ccc(Cl)cc1Cl)c1cc2ccccc2o1 | -60 | -154 | -3 | -94 | -221 | -123 | . | .
Cc1ccc(S(=O)(=O)N2CCOCC2)cc1NC(=O)CNC1CCCC1 | 6 | 4 | -4 | -4 | 15 | . | . | .
Cc1ccc(-c2cc(-c3ccccc3)no2)cc1 | -183 | -203 | -6 | -183 | -426 | -149 | . | . | 697 NFkB conf=-362
COC(=O)c1ccc(C(NC(=O)OCc2ccccc2)/C(F)=C/[C@@H](C)C(=O)NCc2ccc(-c3ccccc3)cc2)cc1 (some centres not stated) | 2 | -13 | -2 | 38 | -4 | . | . | .
CCOC(=O)C1CCN(S(=O)(=O)c2c(Cl)ccc3nonc23)CC1 | . | 72* | 48 | 100* | -2 | 40 | 98* | 1
CC(C)c1ccc(C2c3[nH]c4ccccc4c3C[C@H]3C(=O)N(c4ccccc4C(=O)N4CCC[C@@H]4C(=O)O)C(=O)N23)cc1 (some centres not stated) | -1 | 12 | . | -5 | 8 | . | . | .
COc1cc(C2C(C#N)=C(N)Oc3cc(N(C)C)ccc32)cc2c1OCO2 (configuration not stated) | 45 | 67* | 69 | 78* | -107 | 48* | 64* | 112*
Nc1nc(F)nc2c1ncn2[C@@H]1O[C@H](CO)[C@@H](O)[C@H]1O | 71* | 93* | 94* | 99* | 75* | 89* | 100* | 3 | 697 NFkB conf=92*
O=C(N/N=C/c1ccccn1)c1cc(-c2ccc(Br)cc2)nc2ccccc12 | 72* | 54* | 19 | 84* | -63 | 19 | 40 | 46*
CCN(CC)c1ccc(/C=N/N=C(N)N)c(O)c1 | -2 | 77* | 10 | 62* | 16 | -6 | 52* | 83*
CCOc1ccc(CN(C)c2nc(-c3cccnc3)nc3ccccc23)cc1OC | 6 | -47 | -1 | 3 | -39 | . | . | .
Cc1cccc2c(C(=O)N3CCN(c4ccccc4)CC3)cc(-c3ccncc3)nc12 | 20 | 60* | 10 | 57* | 8 | -3 | 75* | 69*
N#CC1=C2SC=C(c3ccc(Br)cc3)N2CCCC1=O | -66 | -210 | 13 | -168 | -179 | -88 | . | .
COc1ccc2c(c1)c([C@@H]1[C@H](C)[C@H]3CCCC[C@H]3CN1S(=O)(=O)c1ccc(C)cc1)cn2C | 6 | . | . | 39 | 0 | . | . | .
CCOc1ccc2c(c1)sc(N)[n+]2Cc1cc(C)cc2cccnc12 | 20 | 62* | 63 | 58* | -80 | 51* | 65* | 60*
CCOC(=O)/C(=N\Nc1cc(Cl)ccc1Cl)N1CCOCC1 | -5 | -8 | 0 | 9 | 1 | . | . | .
Cn1nc(-c2ccccn2)nc2c(=O)n(C)c(=O)nc1-2 | 3 | 56* | 127* | 66* | -61 | 95* | 80* | 34
CCN(CC)c1ccc(/C=N/NC(=O)c2ccc3nc[nH]c3c2)c(O)c1 | 6 | 55* | 116* | 73* | -18 | 6 | 83* | 53*
CCc1ccc(/C=N/NC(=O)c2cc(C3CC3)nc3ccc(Br)cc23)s1 | -6 | 56* | 32 | 63* | -42 | 21 | 55* | 54*
CCn1ncc(C2=NOC(C(=O)NCc3ccccc3)C2)c1C (configuration not stated) | 42 | 74* | 6 | 62* | 18 | 46 | 52* | 84*
COc1cc(Cn2c(-c3nonc3N)nc3ccccc32)ccc1C | 4 | 62* | 13 | 55* | 6 | 46 | 62* | 46*
ClC1=C(Cl)C(Cl)=C(Cl)C1=C/C=C/c1ccccc1 | 79* | 55* | 116* | 100* | -275 | -14 | 99* | 8 | 697 NFkB conf=-26
SMILES | Gli-Sufu antag | Jurkat NFkB inh | Beta cell apopt | Mdm2 MdmX PPI | 697 NFkB inh | Jurkat NFkB conf | Mdm2 MdmX conf | Full FLuc ctr | others
COC(=O)c1cn[nH]c1NC(=S)Nc1ccc(Cl)c(Cl)c1 | -32 | -278 | 11 | 56* | -420 | -109 | -20 | . | 697 NFkB conf=-215
N/C(=N\OC(=O)c1ccc(Br)cc1)c1ccccc1 | -71 | -163 | 8 | -115 | -178 | -103 | . | .
Cc1ccccc1OCC(=O)Nc1ccccc1N1CCC(C)CC1 | 7 | -4 | . | 14 | -1 | . | . | .
COc1ccc(/C=C2\SC(=S)N(CCCC(=O)Nc3cc(C)on3)C2=O)cc1OC | 33 | -13 | 0 | 26 | 3 | . | . | .
C=CCN=c1scc(-c2ccccc2)n1/N=C/c1ccccn1 | -101 | -199 | 24 | 79* | i | -89 | 64* | 42* | 697 NFkB conf=i
CCOC(=O)c1c(-c2ccccc2)oc2ccc(OCC(O)CNCCN(C)C)cc12 (configuration not stated) | 14 | 56* | 19 | 95* | 7 | 13 | 48* | 35
COc1ccc(CCNS(=O)(=O)c2ccc(Br)s2)cc1 | 7 | . | -1 | . | . | . | . | .
CCN(CC)C(=O)Oc1ccc2ccccc2c1Br | -29 | -58 | . | 45 | -302 | . | . | . | 697 NFkB conf=-253
CNC(=O)CN(c1ccc(C23CC4CC(CC(C4)C2)C3)cc1)S(C)(=O)=O | 9 | 21 | 4 | -3 | 3 | . | . | .

Screening results: PubChem BioAssay, several laboratories
